Each structure is given as a SMILES string. Among all 360,000 compounds or so, about 25,000 (6.9%) were called active. A call without a number means that no potency is given here. Not shown: some 9% with an inconclusive outcome. This is one part of a sample in which actives are shown more often than they occur. The call rests on the fitted dose curve; in most records, active means well fitted inhibition curve with a large enough effect; inconclusive means small, poorly fitted or top-dose-only effect; inactive means flat fitted curve, though single readings scatter.
Potency means the concentration at half of the fitted maximal effect.

Sequence of Luciferin 4-monooxygenase (Photinus pyralis) (P08659 whole entry, looked up): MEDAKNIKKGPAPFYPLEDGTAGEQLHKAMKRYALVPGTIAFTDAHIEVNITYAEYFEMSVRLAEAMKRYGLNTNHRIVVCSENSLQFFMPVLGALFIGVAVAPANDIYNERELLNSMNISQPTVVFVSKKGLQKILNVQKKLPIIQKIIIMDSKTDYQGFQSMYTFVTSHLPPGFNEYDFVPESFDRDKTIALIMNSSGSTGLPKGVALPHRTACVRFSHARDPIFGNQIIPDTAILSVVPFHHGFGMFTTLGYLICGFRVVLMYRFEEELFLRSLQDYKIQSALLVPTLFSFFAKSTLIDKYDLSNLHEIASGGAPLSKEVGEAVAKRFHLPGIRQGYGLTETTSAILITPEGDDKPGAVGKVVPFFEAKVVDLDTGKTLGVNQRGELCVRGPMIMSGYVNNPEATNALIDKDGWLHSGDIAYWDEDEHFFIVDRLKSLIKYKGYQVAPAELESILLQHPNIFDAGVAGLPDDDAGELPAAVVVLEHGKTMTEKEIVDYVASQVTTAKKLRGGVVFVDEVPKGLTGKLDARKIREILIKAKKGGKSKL

The target in this experiment is Luciferin 4-monooxygenase (Photinus pyralis) (UniProt P08659). Nature of the experiment: qHTS profiling assay for firefly luciferase inhibitor/activator using purifed enzyme and Km concentrations of substrates (counterscreen for miR-21 project). Further: nearly all actives have a fitted effect of over 55% in size. The following applies: purified FLuc, luminescence inhibition; series mostly up to 57.5 µM. The essentials:
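Purified P. pyralis luciferase (10nM final) with 10uM D-luciferin and 10uM ATP (Km levels) in 50mM Tris acetate pH 7.5, 10mM Mg acetate, 0.01% Tween-20, 0.05% BSA; qHTS 6-point titration, ~60 µM downward; luminescence read.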
For `COC(=O)[C@]1(C)CCC[C@@]2(C)C3CC[C@]4(OC(C)=O)C[C@@]3(CCC21)CC4=NO` (stereo partly specified), the Potency result is “inactive”.
Next, `Cc1ccc(Nc2nc(-c3ccc(O)cc3O)cs2)nc1`: 2.39 µM (active).
Next, `Cc1cccc(C)c1OC(=O)CSc1nnc(-c2ccccc2)o1`: “inactive”.
Next, `CCCNC(=O)CCc1c(C)nc2c(c(C)nn2-c2ccc(C)cc2)c1C`: “inactive”; `CCO[C@H]1OC(C(=O)Nc2ccccc2)=C[C@@H](C2CC2)[C@@H]1CCCO`: “inactive”; `CC(=O)c1ccc(NC(=O)COc2ccccc2-c2nc(-c3ccccc3)no2)cc1`: “inactive”.
On to `Cc1ccc(C)c(OCC(=O)NNC(=O)C2CCC2)c1`, for which the Potency entry is “inactive”.
Then `N#Cc1nc(/C=C/c2ccc(F)cc2)oc1NC1CCCCC1`, with “inactive”.
Then `CCc1ccccc1NC1c2ccccc2C(=O)N1c1cccnc1` (stereo unspecified), with “inactive”.
Then `O=C(COc1coc(CN2CCN(c3ccccc3)CC2)cc1=O)Nc1ccccc1F`, with “inactive”.
Consider `O=C(Nc1ccc2nc(SCC(=O)N3CCCc4ccccc43)sc2c1)c1ccc(Cl)cc1`, for which the Potency result was “inactive”.
Then `COc1ccc(NC(C)=O)cc1NC(=O)CN1CCN(c2ccc(F)cc2)CC1`, with “inactive”; and `O=C(Nc1ccncc1)c1cc2ccccc2o1`, with 12 µM (active); and `O=S(=O)(NCC(c1ccco1)N1CCOCC1)c1cc(F)ccc1F` (stereo unspecified), with “inactive”.
Next, `Cc1ccccc1Nc1nc(N)nc(COC(=O)CCC(=O)c2ccc(F)cc2)n1`: “inactive”; `CCOc1ccc(NC(=O)c2ncoc2-c2ccco2)cc1`: 7.57 µM (active).
Next, `Cc1nn(-c2ccccc2)c(C)c1/C=N/NC(=O)CSc1nc2ccccc2c(=O)n1-c1ccccc1`: “inactive”.
With `COC(=O)c1ccc(NC(=O)c2cnn(-c3ccc(Cl)cc3)c2C2CCN(C(=O)OC(C)(C)C)CC2)cc1`, the Potency entry is “inactive”.
Next, `Cc1ccc(CCNC(=O)c2ccc3c(c2)N(Cc2cc(C)ccc2C)C(=O)c2ccccc2S3=O)cc1` (stereo unspecified): “inactive”; `O=C(NCCc1ccccn1)c1cccnc1Oc1ccc(Cl)cc1`: “inactive”.
Then `Cc1c(NS(=O)(=O)c2ccc(Cl)cc2)c(=O)n(-c2ccccc2)n1C`, with “inactive”.
Next, `Brc1ccc2nc(N3CCCC3)sc2c1`: 7.57 µM (active); `COc1ccc(C(C)NC(=O)C23CC4CC(CC(C4)C2)C3)cc1` (stereo unspecified): “inactive”.
Regarding `Cc1nnc(N(Cc2ccco2)C(=O)c2ccno2)s1`, the Potency result was “inactive”.
With `COc1cccc(Cn2c(CNS(=O)(=O)c3ccc(Cl)s3)nc3cccnc32)c1`, the Potency entry is “inactive”.
Next, `O=C(Nc1c(C(=O)N2CCN(c3ccc(F)cc3)CC2)oc2ccccc12)c1ccco1`: “inactive”.
As to `Cn1c(=O)c2c(n(Cc3ccccc3)c1=O)NC(=O)C2CC(=O)N1CCc2ccccc2C1` (stereo unspecified), the Potency entry is “inactive”.
Next, `COc1ccc(CNC(=O)Cc2ccc(-c3ccccc3)cc2)cc1OC`: “inactive”; `CC1=C(c2ccc(Cl)cc2)S(=O)(=O)N=C1N1CCN(c2cc(C)ccc2C)CC1`: “inactive”.
Next, `COc1cccc(CNC(=O)CCC(=O)N2CC3CCCN3c3ccccc32)c1` (stereo unspecified): “inactive”; `CC(=O)c1cccc(NC(=O)c2cc(C)nn2-c2ccccc2)c1`: “inactive”; `CCCOc1ccc(N/C=C/C(=O)C(C)(C)C)cc1`: 10.7 µM (active).
Then `COc1ccc(OC)c(NC(=O)CSC2=Nc3ccccc3C3=NC(CC(=O)NCCc4ccccc4)C(=O)N23)c1` (stereo unspecified), with “inactive”; and `Cc1nc(NC2=NC(C(=O)Nc3ccc(Cl)cc3)CC(=O)N2)nc2ccccc12` (stereo unspecified), with “inactive”; and `COc1cccc(C(=O)CC(=O)C(=O)Nc2ccc([N+](=O)[O-])cc2C)c1`, with “inactive”.
Consider `COCCNC(=S)c1ccc(OC)cc1`, for which the Potency entry was “inactive”.
Then `COc1ccc(CNC(=O)COc2ccccc2C(=O)c2cnn(-c3ccccc3)c2)cc1OC`, with 5.36 µM (active); and `O=C(CC1Oc2ccccc2NC1=O)NCc1ccc(F)cc1` (stereo unspecified), with “inactive”.
As to `O=c1ccc2cc(S(=O)(=O)N3CCN(c4ccccc4)CC3)ccc2o1`, the Potency entry was “inactive”.
For the molecule `Cc1nc(SCC(=O)Nc2ccc(C(=O)O)cc2)n[nH]1`, the Potency result was “inactive”.
Next, `C/C(=N\Nc1nc2ccccc2[nH]1)c1cccs1`: 2.69 µM (active); `CCC(=O)Nc1ccc2nc(SCC(=O)N3CCc4ccccc43)sc2c1`: “inactive”.
Then `CCC(Sc1nc2n[nH]c(C)c2c(=N)n1-c1ccccc1Cl)C(=O)N(CC)CC` (stereo unspecified), with “inactive”; and `O=C(O)c1cccc(N=NN2CCCCCC2)c1`, with 6.75 µM (active); and `O=C(NCc1ccccc1)C(=O)NCC1OCCN1S(=O)(=O)c1ccc(Br)cc1` (stereo unspecified), with “inactive”.
Next, `COc1ccc(N2C(=O)CSC23C(=O)N(Cc2cccc(F)c2)c2ccccc23)cc1Cl` (stereo unspecified): “inactive”; `O=C(/C=C/c1cccc([N+](=O)[O-])c1)N1CCN(Cc2ccccc2)CC1`: “inactive”; `CCC(=O)c1c[nH]c(C(=O)NCC2CCCO2)c1` (stereo unspecified): “inactive”.
With `Cc1ccc(S(=O)(=O)N2CCN(C(=O)c3ccccc3-c3nc4ccccc4s3)CC2)c(C)c1`, the Potency result was “inactive”.
Then `CCOC(=O)c1c(C)oc2ccc(N(C(=O)c3ccncc3)S(=O)(=O)c3ccc(CC)cc3)cc12`, with “inactive”.
Then `CCSc1nnc2c(n1)OC(c1ccc(OCC(=O)O)cc1)Nc1ccccc1-2` (stereo unspecified), with “inactive”; and `Cn1c(-c2ccco2)nc2cc3ccccc3cc21`, with 0.12 µM (active); and `Cc1nc(-c2ccc([N+](=O)[O-])cc2)c(-c2ccccc2)o1`, with “inactive”.
Then `Cc1ccc(-n2c(C)nnc2SCC(=O)NC2CC2)cc1`, with “inactive”; and `Cc1c(CC(=O)NCCCCCC(=O)O)c(=O)oc2cc3occ(-c4ccccc4)c3cc12`, with 19 µM (active).
Regarding `Cc1cccc(N(CC(=O)Nc2ccc(-c3nc4ccc(C)cc4s3)cc2)S(C)(=O)=O)c1`, the Potency is 5.36 µM (active).
Next, `O=C(c1cccc(S(=O)(=O)Nc2ccccc2Cl)c1)N1CCN(C(=O)c2ccco2)CC1`: “inactive”; `COc1cc(NS(=O)(=O)c2ccc(NC(C)=O)cc2)cc(OC)c1`: “inactive”.
As for `CCOC(=O)c1[nH]c(C)c(CCC(=O)NCc2ccccc2C)c1C`, the Potency result was “inactive”.
Next, `Cc1cc(/C=C2/NC(=O)NC2=O)c(C)n1-c1cccnc1`: 15.1 µM (active).
In the case of `Cc1nc(NC(=O)c2ccc3c(c2)OCCO3)ccc1Br`, the Potency is 1.51 µM (active).
`O=C(NCCCn1ccnc1)c1cc2c(s1)CCCC2`: the Potency entry is “inactive”.
Next, `CCCCC(=O)Nc1ccc(C(=O)Nc2cc(C(F)(F)F)ccc2Cl)cc1`: “inactive”; `O=C(c1ccc(CSc2ccccc2)cc1)N1CCCCCC1`: 23.9 µM (active).
For `COc1ccccc1N1CCN(C(=O)C2CCN(S(=O)(=O)c3c(C)noc3/C=C/c3ccc(C)cc3)CC2)CC1`, the Potency result is “inactive”.
Then `CC(C)N(Cc1nnc(-c2ccc(Cl)cc2)o1)C(=O)C1=COCCO1`, with “inactive”.
